From ChEMBL document CHEMBL3433997, “St. Jude Leishmania screening dataset” (2016)
Values joined by “and” are separate entries in the source; they are usually repeats but may differ in a detail not shown here. Identical values can stand only once.

How the values were obtained:
Type in all cases: functional
[1] = biological target: Solute carrier family 2, facilitated glucose transporter member 1 (Homo sapiens) (UniProt P11166); test: ST_JUDE_LEISH: Cytotoxicity at 2uM final concentration against transgenic Leishmania Mexicana promastigotes LmGLUT1 that are glucose transport deficient and complemented with the human glucose transporter GLUT1. Activity is measured by DNA content using SYBR green in vitro
[2] = biological target: Hexose transporter 1 (Plasmodium falciparum) (UniProt O97467); test: ST_JUDE_LEISH: Cytotoxicity at 2uM final concentration against transgenic Leishmania Mexicana promastigotes LmPfHT that are glucose transport deficient and complemented with the Plasmodium falciparum hexose transporter. Activity is measured by DNA content using SYBR green in vitro
[3] = biological target: Glucose transporter (Leishmania mexicana) (UniProt O61059); test: ST_JUDE_LEISH: Cytotoxicity at 2uM final concentration against transgenic Leishmania Mexicana promastigotes LmGT2 that are glucose transport deficient and complemented with the L. Mexicana glucose transporter 2. Activity is measured by DNA content using SYBR green in vitro

Chain of Solute carrier family 2, facilitated glucose transporter member 1 (Homo sapiens) (P11166 whole entry): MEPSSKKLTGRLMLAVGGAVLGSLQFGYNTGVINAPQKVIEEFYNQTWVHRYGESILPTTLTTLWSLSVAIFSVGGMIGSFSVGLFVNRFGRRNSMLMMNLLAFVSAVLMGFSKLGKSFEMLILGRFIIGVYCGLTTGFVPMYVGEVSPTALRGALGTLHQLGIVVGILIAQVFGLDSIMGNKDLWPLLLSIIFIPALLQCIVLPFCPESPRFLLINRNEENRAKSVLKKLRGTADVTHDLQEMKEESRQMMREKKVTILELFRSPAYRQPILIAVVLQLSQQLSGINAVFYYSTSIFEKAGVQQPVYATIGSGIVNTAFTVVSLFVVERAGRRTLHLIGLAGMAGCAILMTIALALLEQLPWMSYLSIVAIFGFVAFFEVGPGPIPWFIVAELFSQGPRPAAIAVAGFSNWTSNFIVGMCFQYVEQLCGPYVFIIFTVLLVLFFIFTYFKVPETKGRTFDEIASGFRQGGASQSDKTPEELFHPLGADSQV

Compound | inhibition [1] | inhibition [2] | inhibition [3]
O=C1COc2ccccc2N1CCN1CCC(NCc2ccc(-c3cccs3)cc2)CC1 | 8.28% | 7.16% | 3.03%
CN(c1ccnc(Nc2ccc(CS(C)(=O)=O)cc2)n1)C1CCN(Cc2ccccc2)CC1 | 2.04% | 2.62% | 1.21%
OC(CNC1CCCCC1)c1ccc(Cl)c(Cl)c1 (stereo not drawn) | -1.03% | -0.96% | -0.95%
CC[C@H]1CN2CC[C@H]1C[C@H]2[C@H](O)c1cc(-c2ccccc2C)nc2ccc(OC)cc12 | 0.33% | 0.37% | -4.71%
O=C(/C=C/c1ccc(Cl)c(Cl)c1)Nc1cccc(CN2CCC(c3c[nH]c4ccc(O)cc34)CC2)c1 | 0.9% | 1.55% | -0.7%
CCN(CC)CCN1C(=O)C(O)(c2ccccc2Cl)c2c1cc(C#N)cc2C(F)(F)F (stereo not drawn) | 2.9% | 2.02% | 4.08%
O=C(NC1CCC(CN2CCC(c3c[nH]c4ccccc34)CC2)CC1)NC12CC3CC(CC(C3)C1)C2 (stereo not drawn) | 3.42% | 3.16% | 1.41%
COc1ccc(CN(C2CC2)C(C)C(=O)c2[nH]c(C)c(C(C)=O)c2C)cc1 (stereo not drawn) | -1.09% | 1.96% | -1.15%
COc1ccc(NC(=S)NC(NC(=O)CF)C(Cl)(Cl)Cl)cc1[N+](=O)[O-] (stereo not drawn) | 3.05% | -3.38% | -1.65%
COc1cccc(CCNC(C)Cc2ccc(OCCCCOc3ccccc3)cc2)c1 (stereo not drawn) | 95% | 96.3% | 101%
COc1cccc(C2(NC[C@@H](O)[C@H](Cc3ccccc3)NC(=O)c3ccccc3)CCCCC2)c1 | 0.07% | -1.37% | -4.56%
CN(C)c1cccc(CN2CC=C(c3c[nH]c4ccc(Cl)cc34)CC2)c1 | 8.22% | 6.95% | 4.91%
CC(C)CNCc1ccc(-c2cccc(CN(C(=O)CCC3CCCC3)C3CCN(Cc4ccccc4)CC3)c2)cc1 | 16.4% | 12.3% | 10.7%
CCCCC1(NC(=O)[C@H](CC(C)C)Nc2ccc(C#N)c3ccccc23)CCCCC1 | 1.12% | 4.9% | 2.56%
CC(NC(C)(C)C)C(O)c1ccc(Cl)c(C(F)(F)F)c1 (stereo not drawn) | 1.86% | 0.38% | 1.11%
Cc1csc(-c2ccc3[nH]cc(C4=CCN(C)CC4)c3c2)n1 | 7.46% | 9.43% | 6.12%
CN1CC(c2ccc(Cl)c(Cl)c2)OC1=N (stereo not drawn) | -0.53% | 0.23% | -0.89%
S=C(Nc1ccccc1Cl)NC1CCC(CN2CCC(c3c[nH]c4ccccc34)CC2)CC1 (stereo not drawn) | 5.7% | 8.06% | 3.34%
CC[C@H]1C[N+]2([O-])CC[C@@H]1C[C@H]2[C@H](O)c1cc(-c2ccccc2)nc2ccc(OC)cc12 | 5.08% | 2.87% | 4.7%
CC(C)CCNC(=O)c1cc(C(=O)c2cc(F)ccc2O)cn(CCC(C)C)c1=O | 3.21% | 2.53% | 6.46%
O=C(/C=C/c1ccccc1O)NC1CCC(CN2CCC(c3c[nH]c4ccccc34)CC2)CC1 (stereo not drawn) | -0.75% and -1.89% | 0.85% and 0.08% | -1.86% and -3.26%
CS(=O)(=O)Nc1ccc2[nH]cc(C3CC4CCC(C3)N4CC3CCC(NC(=O)/C=C/c4ccc(Cl)c(Cl)c4)CC3)c2c1 (stereo not drawn) | 5.91% | 5.37% | 5.09%
CCCCCCCc1cc(O)c2c(c1)OC(C)(C)c1ccncc1-2 | 1.49% | 2.54% | 1.72%
Cc1ccc(CC(C)NCC(O)c2cccc(C(F)(F)F)c2)cc1 (stereo not drawn) | 1.64% and 2.89% | 4.33% and 0.46% | 1.68% and 0.49%

Compound | inhibition [1] | inhibition [2] | inhibition [3]
O=C(NCc1ccc(S(=O)(=O)N2CCC(CN3CCC(c4c[nH]c5ccccc45)CC3)CC2)s1)c1ccccc1 | 3.85% | 3.63% | 3.02%
COc1cc(CN2CCN(c3ccnc(N(C)C4CCN(C)CC4)n3)CC2)cc(Cl)c1O | 5.87% | 7.29% | 6.73%
COc1ccc(CC(C)NCC(O)c2cccc(Cl)c2F)cc1 (stereo not drawn) | 1.96% | -0.19% | 0.32%
Cc1cccc(N2CCN(Cc3cc(Cl)ccc3O)CC2)c1C | 0.93% | 1.18% | 3.25%
OC(CNC1CCCCCCC1)c1ccc(Cl)c(Cl)c1 (stereo not drawn) | 1.96% | 2.06% | 2.43%
Cc1[nH]c2ccc([N+](=O)[O-])cc2c1C1=CCN(C)CC1 | 1.47% | 1.63% | 2.86%
NCc1cccc(-c2cccc(CN(C(=O)Nc3ccccc3)C3CCN(Cc4ccccc4)CC3)c2)c1 | 7.36% | 6.75% | 6.25%
CCCCCc1cc(O)c2c(c1)OC(C)(C)CC2C1=CCN(Cc2ccccc2)CC1 (stereo not drawn) | 2.07% | 2.23% | 2.74%
CC(C)NC(=O)Cn1cc(C2CCN(CC3CCN(C(=O)/C=C/c4ccc(Cl)c(Cl)c4)CC3)CC2)c2ccccc21 | 1.44% | 0.25% | 1.41%
CC[C@H]1CN2CC[C@H]1C[C@H]2[C@H](OC(=O)c1ccccc1)c1cc(C#N)nc2ccc(OC)cc12 | 1.81% | -0.58% | 0.6%
Cc1ccc(-n2nc(C)c3c2NC(=O)CSC3c2ccsc2)cc1 (stereo not drawn) | 9.48% | 13.5% | 11%
Cc1cc(-c2ncc[nH]2)ccc1-c1ccc(C(=O)N2CCc3cc4c(cc32)C2(CCN(C)CC2)CO4)cc1 | -2.79% | 1.74% | -0.2%
CN(CC(=O)N1CCN(S(=O)(=O)c2cccc(Cl)c2)CC1CN1CCCC1)c1ccc(Cl)c(Cl)c1 (stereo not drawn) | 0.54% | 1.78% | 2.07%
Cc1ccc(CC(C)NCC(O)c2cccc([N+](=O)[O-])c2)cc1 (stereo not drawn) | 0.3% | -0.33% | 1.06%
CCC(C)CN1CCC(N(C)c2cc(NC(=O)c3cccc(C)c3)ccn2)CC1 (stereo not drawn) | -1.69% | 1.14% | -0.14%
O=C(CSc1ccc(Cl)cc1)NC1CCC(CN2CCC(c3c[nH]c4ccccc34)CC2)CC1 (stereo not drawn) | 5.29% | 1.76% | 2.72%
CCCCCc1cc(O)c2c3c(c(=O)oc2c1)CN(C)CC3 | 2.93% | 2.18% | 1.87%
COc1cc(C=CC(=O)N2CCC(CN3CCC(c4c[nH]c5ccccc45)CC3)CC2)cc(OC)c1 | 2.61% | 0.72% | -2.69%
CC[C@H]1CN2CC[C@@H]1C[C@H]2[C@H](O)c1cc(-c2ccc(Cl)c(Cl)c2)nc2ccc(O)cc12 | -0.36% | -1.15% | -0.47%
CSc1nccc(-c2ccc(S(=O)(=O)NC3CCC(CN4CCC(c5c[nH]c6ccccc56)CC4)CC3)s2)n1 (stereo not drawn) | 2.14% and 2.23% | 0.65% and 1.79% | 2.7% and 0.3%
C[C@H](Cc1ccc(OCCCCCCOc2ccccc2)cc1)NC[C@H](O)c1cccc(Cl)c1 | -0.31% | -0.04% | -0.25%
O=C(C=Cc1ccc(-c2ccccc2)cc1)NC1CCC(CN2CCC(c3c[nH]c4ccccc34)CC2)CC1 (stereo not drawn) | 6.41% and 5.7% | 7.57% and 7.18% | 6.53% and 3.78%
CN(c1cc(NC(=O)c2ccc(F)cc2)ccn1)C1CCN(Cc2cccc(O)c2)CC1 | 2.68% | 4.98% | 6.32%
C=C[C@H]1CN2CC[C@H]1C[C@H]2[C@H](O)c1ccnc2ccccc12 | 0.68% | 1.87% | 1.5%

Compound | inhibition [1] | inhibition [2] | inhibition [3]
COC(=O)c1ccc(CC(C)NCC(O)c2cccc(C(F)(F)F)c2)cc1C (stereo not drawn) | 0.54% | 1.8% | 0.87%
c1ccc2c(NCCCCCCNc3c4ccccc4nc4ccccc34)c3ccccc3nc2c1 | 5.54% | 6.29% | 4.31%
CN(C)CCCOc1ccc(CN2CCC(c3c[nH]c4ccc(NCC5CCCCC5)cc34)CC2)cc1 | 3.02% | 3.5% | 3.06%
Cc1ccc(C2(O)CC3CCC(C2)N3C)cc1 (stereo not drawn) | 2.44% | 2.72% | 3.25%
COCCNCc1ccc(-c2cccc(CN(C(=O)CCC3CCCC3)C3CCN(Cc4ccccc4)CC3)c2)cc1 | -4.16% | 1.28% | -1.05%
N#Cc1c(Cl)cccc1Oc1ccc(S(=O)(=O)NC2CCC(CN3CCC(c4c[nH]c5ccccc45)CC3)CC2)cc1 (stereo not drawn) | 0.9% and 1.4% | 1.87% and 1.07% | 0.19% and -0.57%
CC[C@H]1CN2CC[C@H]1C[C@@H]2[C@@H](OC(=O)c1ccc(Cl)cc1)c1ccnc2ccc(OC)cc12 | 1.77% | 0.13% | -1.41%
CC1(C)CCCN(C(=O)Cc2ccc3c(c2)CCCC3)C1CN1CC=CC1 (stereo not drawn) | 8.1% | 8.82% | 8.93%
O=C(CCc1ccc(Cl)cc1Cl)NC1CCC(CN2CCC(c3c[nH]c4ccccc34)CC2)CC1 (stereo not drawn) | 1.11% and 15.9% | -0.14% and 8.88% | -2.05% and 8.96%
COC(=O)c1ccc(CC(C)NCC(O)c2cccc(Cl)c2Cl)cc1 (stereo not drawn) | 3.29% | 2.6% | 3.04%
Clc1ccc2nccc(N3CCC(CN4CCC(c5c[nH]c6ccccc56)CC4)CC3)c2c1 | 0.88% | 0.94% | 2.61%
Cc1[nH]c2ccccc2c1C1=CCN(CC2CC2C(=O)c2ccccc2)CC1 (stereo not drawn) | 10.7% | 9.13% | 8.4%
Cc1cc(O)cc2c(C3CCN(CC4CCC(NC(=O)/C=C/c5ccccc5Cl)CC4)CC3)c[nH]c12 (stereo not drawn) | 4.47% | 4.35% | 3.52%
O=C(/C=C/c1ccc(Cl)c(Cl)c1)NCCC1CCC(N2CCC(c3c[nH]c4ccccc34)CC2)CC1 (stereo not drawn) | 6.03% | 7.76% | 4.25%
COCCSc1ccc(CC(C)NCC(O)c2cccc(Cl)c2)cc1 (stereo not drawn) | 0.56% | 0.25% | 0.74%
COc1cc2c(c(OC)c1OC)C[C@H]1c3c(cc4c(c3-2)OCO4)CCN1C | -0.22% | 1.49% | 1.06%
CCOC(C(=O)OCC1CCCN1C(C)C)(c1ccccc1)c1ccccc1 (stereo not drawn) | 3.57% | 3.09% | 1.53%
CC[C@H]1CN2CC[C@H]1C[C@H]2[C@H](O)c1cc(-c2ccc3ccccc3c2)nc2ccc(OC)cc12 | 10% | 4.9% | 3.26%
O=C1Nc2cccc3c2C1(CCCCN1CC=C(c2c[nH]c4ncccc24)CC1)CCC3 (stereo not drawn) | 5.83% | 4.08% | 3.96%
O=C(/C=C/c1ccc(Cl)c(Cl)c1)Nc1cccc(CN2CCC(c3c[nH]c4ccccc34)CC2)c1 | 8.01% | 6.99% | 5.33%
Cc1ccc(CC(C)NCC(O)c2cccc(Cl)c2)cc1F (stereo not drawn) | 9.84% | 9.76% | 9.69%
CCOc1ccc2nccc([C@@H](O)[C@@H]3C[C@@H]4CCN3C[C@@H]4CC)c2c1 | 1.23% and 2.9% | 1.71% and 3.63% | 3.59% and -0.94%
CC[C@H]1CN2CC[C@@H]1C[C@H]2[C@H](O)c1cc[n+]([O-])c2ccc(OC)cc12 | -2.84% | -0.91% | -1.06%
